# Experimental data taken from PubChem BioAssay (NCATS).
# Activity calls are given as the source filed them. Calls follow the shape of the dose curve; as a rule, active = well fitted inhibition curve with a large enough effect; inconclusive = small, poorly fitted or top-dose-only effect; inactive = flat fitted curve, though single readings scatter.
# Biological target: ATP-dependent DNA helicase Q1 (Homo sapiens) (UniProt P46063)
# Experiment: qHTS Validation Assay for Inhibitors of RecQ-Like Dna Helicase 1 (RECQ1) (AID 2353)
# Conditions: recombinant RECQ1 helicase DNA unwinding assay; series mostly up to 25.6 µM
# Excerpt: Survival of cells and the faithful propagation of the genome depend on elaborate mechanisms of detecting and repairing DNA damage. Treatment of advanced cancer relies on radiation therapy or chemotherapy, which kill cancer cells by causing extensive DNA damage. It is often found, that cancer cells develop resistance to therapy through enhanced activity of DNA repair functions; this has led to an increased interest in developing drugs that interfere with DNA repair, which could sensitize cancer cells to conventional therapy.
# This validation qHTS assay pertains to human RECQ1, which is important in resolving abnormal DNA structures formed during replication or homologous recombination. Shutting down the expression of RECQ1 leads to chromosomal instability and higher radiation sensitivity in cultured cells.
# The validation assay was a fluorescence quenching based kinetic qHTS for RECQ1 Helicase DNA unwinding. The activity was measured as ATP-dependent separation of a 20-bp DNA duplex extended by 30-nt single-stranded tails (forked duplex). The forked DNA substrate was tagged with rhodamine fluorophore (carboxytetramethyl rhodamine, TAMRA) and BHQ-2 (Black Hole Quencher 2) dark quencher. Strand separation results in an increase in the fluorescence of TAMRA (excitation 525 nm, emission 598 nm). This substrate construct operates in a red-shifted region where very few compound library members have been noted to fluoresce (PubChem AIDs 593 and 594). An additional feature of the assay is the inclusion of 2.5 ug/ml poly (dIdC), to reduce interference by compounds such as DNA intercalators, a major source of false inhibitors.
# Opher Gileadi, Structural Genomics Consortium, University of Oxford
# Screening Center PI: Austin, C.P.
# Screening Center: NIH Chemical Genomics Center [NCGC]
# Three uL of reaction buffer (25 mM Tris-HCl (pH 8.0), 5 mM NaCl, 2 mM MgCl2, 1mM DTT, 0.01% Tween- 20, and 2.5 ug/ml poly(dI-dC), including enzyme (50 nM RECQ1T1), were dispensed into a 1536-well Greiner black assay plate via solenoid-valve based nanoliter dispensers. Compounds (23 nl each in columns 5-48) and control (23 nl each in column 2 as dose-response) were transferred via a Kalypsys pintool equipped with a 1536-pin array. The plates were incubated for 15 min at room temperature, and then 1 ul of substrates (200 nM DNA and 2 mM ATP, final concentrations) was added to start the reaction. The plate was transferred into a ViewLux high-throughput CCD imager where the reaction progress was measured in a discontinuous kinetic mode (two reads spaced 2 hours apart, with intermediate room temperature incubation of the covered assay plate) by using standard red-fluorescence optics (excitation filter 525 nm, emission filter 598 nm). Enzyme-free and vehicle (DMSO) controls were included for signal normalization.
# ATP-dependent DNA helicase Q1 (Homo sapiens), sequence (P46063 whole entry, looked up): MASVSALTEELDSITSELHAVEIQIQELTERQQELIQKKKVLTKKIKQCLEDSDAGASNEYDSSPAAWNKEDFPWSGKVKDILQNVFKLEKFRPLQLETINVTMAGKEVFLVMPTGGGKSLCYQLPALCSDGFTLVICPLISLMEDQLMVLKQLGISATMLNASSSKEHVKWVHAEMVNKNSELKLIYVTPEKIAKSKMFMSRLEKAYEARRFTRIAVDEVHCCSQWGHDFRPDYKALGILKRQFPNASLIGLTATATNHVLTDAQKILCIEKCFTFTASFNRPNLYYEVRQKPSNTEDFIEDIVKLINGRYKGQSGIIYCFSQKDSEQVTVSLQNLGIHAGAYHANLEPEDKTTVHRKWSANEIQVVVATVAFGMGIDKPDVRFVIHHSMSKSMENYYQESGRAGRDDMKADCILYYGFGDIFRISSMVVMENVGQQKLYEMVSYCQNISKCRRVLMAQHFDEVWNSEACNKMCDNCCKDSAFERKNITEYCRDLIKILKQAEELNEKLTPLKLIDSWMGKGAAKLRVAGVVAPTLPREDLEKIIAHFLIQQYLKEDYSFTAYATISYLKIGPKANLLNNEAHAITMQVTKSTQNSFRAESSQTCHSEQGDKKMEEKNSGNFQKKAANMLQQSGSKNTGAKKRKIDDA
row,SMILES,outcome
1,CCc1c(C(=O)OC)ncc2[nH]c3cc(OC)c(OC)cc3c12,inactive
2,C[C@@H]1O[C@@H](O[C@H]2C[C@@H](O)[C@]3(CO)[C@H]4[C@H](O)C[C@]5(C)[C@@H]([C@@H]6COC(=O)C6)CC[C@]5(O)[C@@H]4CC[C@]3(O)C2)[C@H](O)[C@H](O)[C@H]1O,inactive
3,COc1ccc2c3c1O[C@H]1C(=O)CC[C@@]4(O)C(C2)N(CC2CC2)CCC314 (stereo not given in full),inactive
4,NC(Cn1ccc(=O)[nH]c1=O)C(=O)O (stereo not given),inactive
5,C/C=C(/C)C(=O)O[C@H]1C(C)=C2C([C@@H]1OC(=O)CCCCCCC)[C@@](C)(OC(C)=O)C[C@@H](OC(=O)CCC)[C@@]1(O)[C@H]2OC(=O)[C@@]1(C)O (stereo not given in full),inactive
6,Oc1ccc2c3c1O[C@H]1[C@@H](O)CC[C@@]4(O)C(C2)N(CC2CCC2)CCC314 (stereo not given in full),inactive
7,C#CCN(C)C(C)Cc1ccccc1 (stereo not given),inactive
8,Oc1cc2c(cc1O)[C@H]1c3ccccc3CNC1CC2 (stereo not given in full),inactive
9,NCC#Cc1ccccc1,inactive
10,CCN(CC)C(=O)N[C@@H]1C[C@@H]2c3cccc4[nH]cc(c34)C[C@H]2N(C)C1,inactive
11,C[C@H]1C2Cc3ccc(O)cc3[C@]1(C)CCN2CC1CC1,inactive
12,CCCN1CCc2cc(O)cc3c2C1Cc1ccc(O)c(O)c1-3 (stereo not given),inactive
13,COc1cc(C=C(C#N)C#N)cc(O)c1O,inactive
14,C[N+]1(C)C2CC(OC(=O)C(CO)c3ccccc3)CC1C1OC12 (stereo not given),inactive
15,C[C@]12CC[C@H]3[C@@H](CCC4C[C@H](O)CC[C@@]43C)[C@@H]1CC[C@@H]2O (stereo not given in full),inactive
16,CC(C)[C@@]1(NC(=O)[C@@H]2C[C@@H]3c4cccc5[nH]cc(c45)C[C@H]3N(C)C2)O[C@@]2(O)C3CCCN3C(=O)[C@H](Cc3ccccc3)N2C1=O (stereo not given in full),inactive
17,CCNC(=O)[C@H]1O[C@@H](n2cnc3c(N)ncnc32)[C@H](O)[C@H]1O,inactive
18,COC(=O)C(N)CCCN=C(N)N[N+](=O)[O-] (stereo not given),inactive
19,CC1Cc2cc3c(cc2C(c2ccc(N)cc2)=NN1)OCO3 (stereo not given),inactive
20,CN1C[C@@H](CS(=O)(=O)N(C)C)C[C@@H]2c3cccc4c3c(cn4C)C[C@H]21,inactive

row,SMILES,outcome
1,O=C(OC1CCN(CCCl)CC1)C(c1ccccc1)c1ccccc1,inactive
2,CCC(CO)NC(=O)[C@@H]1C=C2c3cccc4[nH]cc(c34)C[C@H]2N(C)C1 (stereo not given in full),inactive
3,CN1CCC23CCCC[C@H]2C1Cc1ccc(O)cc13 (stereo not given in full),inactive
4,CCCCN1C2CCC1CC(OC(c1ccc(F)cc1)c1ccc(F)cc1)C2 (stereo not given),inactive
5,COc1ccc2c(c1O)-c1cccc3c1C(C2)N(C)CC3 (stereo not given),inactive
6,CCCN1CCC[C@@H](c2cccc(C#N)c2)C1,inactive
7,O=C(O)C1C2CCC(O2)C1C(=O)O (stereo not given),inactive
8,C[C@]12CC[C@H](O)CC1=CCC1C2CC[C@]2(C)C(=O)CC[C@@H]12 (stereo not given in full),inactive
9,Nc1ncnc2c1ncn2[C@@H]1O[C@H](COP(=O)(O)CP(=O)(O)OP(=O)(O)O)[C@H](O)[C@H]1O,inactive
10,CCN1C[C@]2(C)CC[C@H](O)[C@@]34[C@@H]5C[C@@H]6[C@@H](OC)C[C@@](O)(C5[C@H]6O)[C@@H](C[C@@H]23)[C@@H]14,inactive
11,COc1cc(C[C@@H](C)N)c(OC)cc1I,inactive
12,N#CC(=Cc1ccc(O)c(O)c1)C(N)=S,inactive
13,CCCN1CCCC(c2cccc(O)c2)C1 (stereo not given),inactive
14,CCCN1CCc2cccc3c2C1Cc1ccc(O)c(O)c1-3 (stereo not given),inactive
15,CCCN(CCC)[C@@H]1CCc2c(F)ccc(O)c2C1,inactive
16,CCCC[N+]1(C)C2CC(OC(=O)C(CO)c3ccccc3)CC1C1OC12 (stereo not given),inactive
17,C[C@]12CC[C@H](OS(=O)(=O)O)CC1=CCC1C2CC[C@]2(C)C(=O)CC[C@@H]12 (stereo not given in full),inactive
18,C=CCN1CCc2cccc3c2C1Cc1ccc(O)c(O)c1-3 (stereo not given),inactive
19,C[C@H]1OC[C@@H](C[N+](C)(C)C)O1,inactive
20,CCCN(CCC)C(=O)Cc1c(-c2ccc(Cl)cc2)nc2c(Cl)cc(Cl)cn12,inactive
